Several values for one entry are separate records, joined by “and”; a condition that tells them apart may be missing. Equal values may be shown once. About 18,000 (4.4%) of roughly 410,000 compounds were called active. About 7% were inconclusive and are not listed. Shown is part of a subset that was picked to be rich in actives. A number with no mark means an inactive call. Rule as the data show it: active = activity change below about -60%; inconclusive = no clear call, values can overlap the other calls; inactive = above about -39%.

These results are taken from PubChem BioAssay AID1259415 (National Center for Advancing Translational Sciences (NCATS), 2018).
% is scaled to controls: 0 for no effect and ±100 for the full control effect.

The assay in a line: qHTS Assay for inhibitors of the human cytomegalovirus (HCMV). The settings on record: HFF cells, HCMV-luciferase reporter, 72 h; at 57.5 µM; active compounds read low. In short, it runs like this: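 Inhibition of viral replication was scored as loss of reporter luminescence in HFFs infected with HCMV-luciferase (MOI 1 PFU/cell) for 72 h; compounds tested at 2 doses, normalized to buffer and Salinomycin controls.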
Background: In qHTS, concentration-response curves come from the screen itself.
Turning to `C[C@@H]1NS(=O)(=O)c2cc(Cl)ccc2O[C@@H]1c1ccccc1`, the activity change, negative = inhibition is -16.5%.
Next, `CCN(CCCNC(=O)Cn1ncc2c3ccccc3n(C)c2c1=O)Cc1ccccc1`: -7.87%.
Next, `CC(C)NC(=O)Nc1cccc2c1O[C@@H](CN(C)S(=O)(=O)c1ccc(F)cc1)[C@@H](C)CN([C@H](C)CO)C2=O`: 7.5%.
Next, `COc1ccc(/C=N/OCc2ccccc2C#N)c(OC)c1`: 50.3%; `COc1cccc(N2CCN(S(=O)(=O)c3ccc4c(c3)CCCN4C(C)=O)CC2)c1`: -9.24%; `CC1(C(=O)O)CCN1C(=O)/C=C/c1ccccc1` (centres undefined): -1.81%.
Take `CCOC(=O)Cn1c(=O)n(C2CCCCC2)c2nc(-c3cccc(OC)c3)nc(C(N)=O)c21`: the activity change, negative = inhibition is 18.1%.
Next, `CCC(=O)Nc1nc2ccccc2n1Cc1ccccc1C`: -81.6% (active); `CCN(CC)c1ccc(/C=N/NC(=O)CNC(=O)c2cccs2)cc1`: -20%.
`COc1cccc(CNC(=O)c2cc(=O)[nH]c3ccc(S(=O)(=O)N4CCCCC4)cc23)c1`: the activity change, negative = inhibition is 0.829%.
Take `COc1ccc(CCNC(=O)CC2SC(=Nc3cc(C)cc(C)c3)NC2=O)cc1OC` (centres undefined): the activity change, negative = inhibition is 37.9%.
Turning to `COc1ccc(NC(=O)c2sc(=O)n(Cc3ccc(S(=O)(=O)N(C)C)cc3)c2C)cc1`, the activity change, negative = inhibition is -0.573%.
In the case of `O=C(NCC12CC3CC(CC(C3)C1)C2)c1cc2nc(-c3ccccc3)cc(C(F)(F)F)n2n1` it was -2.2%; in that of `O=C(c1ccc2c(c1)N(Cc1ccccc1F)C(=O)c1ccccc1S2(=O)=O)N1CCOCC1`, 5.01%.
In the case of `CCn1c2c(c(=O)n3ncc(C(=O)N4CCN(c5ccccc5)CC4)c13)CN(Cc1ccc(OC)cc1)CC2` it was 17.6%; in that of `Cn1c(=O)n(C)c2cc(NS(=O)(=O)c3ccc(F)cc3)ccc21`, 1.03% and 221%; in that of `O=C(N/N=C/c1ccccc1O)/C(=C/c1ccccc1)CCO`, -88.1% (active).
In the case of `Cc1ccccc1Nc1nn2c(=O)c3ccc(C(=O)NCCc4ccc(Cl)cc4)cc3nc2s1` it was -8.87%; in that of `CCCc1cc(=O)n2[nH]c(NCc3ccc(CC)cc3)nc2n1`, -6.39%.
As for `COc1ccccc1N1CCN(c2ncnc3onc(-c4cccc(Cl)c4)c23)CC1`, the activity change, negative = inhibition is 10.1%.
Next, `Cn1c(=O)cc(OCC(=O)N2CCN(c3ccccc3)CC2)c2ccccc21`: 0.385%.
In the case of `O=C(Nc1ccc(Cl)cc1)c1cccc(OC(=S)N2CCOCC2)c1` it was -103% (active).
Turning to `Cc1ccc2nc(CNC(=O)c3ccccc3)[nH]c2c1`, the activity change, negative = inhibition was 61%.
Next, `COc1ccc(C(CNCC(=O)Nc2ccccc2F)N(C)C)cc1` (centres undefined): 8.02%.
In the case of `CC(C)(C)c1cc(C(=O)N/N=C/c2ccc([N+](=O)[O-])s2)n[nH]1` it was -73.9% (active); in that of `CCOc1ccccc1N(C)C(=O)c1cc2c(s1)-c1ccccc1OC2`, 2.75%.
With `CC(C)C(OC(=O)c1cccs1)C(=O)NC1CCCCC1` (centres undefined), the activity change, negative = inhibition is 55.6%.
For `Cc1ccc(C(NC(=O)C2CCN(CCOc3ccc(Cl)cc3Cl)CC2)c2ccccn2)cc1` (centres undefined), the activity change, negative = inhibition is 23.2%.
Next, `N#CCCN(CCC#N)c1nnc(-c2ccccc2)s1`: 3.02%; `CC(=O)N1CCc2c(sc(NC(=O)CCS(=O)(=O)c3ccc(C)cc3)c2C(N)=O)C1`: 5.61%.
Next, `COc1cccc(C(=O)NCc2ccc3c(c2)CCN3C(=O)c2ccncc2)c1`: 8.47%; `CNc1nc(SC)nc(N(C#N)CC(=O)OC)n1`: 81.6%; `CCC(=O)N1c2ccccc2CC1C(=O)N1CCN(c2ccccc2F)CC1` (centres undefined): 3.71%.
Regarding `Cc1ccc(SCC(=O)Nc2ccc3oc(-c4ccccc4F)nc3c2)cc1`, the activity change, negative = inhibition is 68.8%.
Next, `COc1ccc(CC(=O)Nc2nnc3n2CCS3)cc1OC`: 1.77%.
`CCN(CC)S(=O)(=O)c1nnc(NC(=O)COc2ccccc2Cl)s1`: the activity change, negative = inhibition was -5.69%.
Next, `O=C(CNC(=O)c1ccco1)NNC(=O)c1ccc(Br)cc1`: -4.75%.
Next, `Cc1ccc(-c2nc(Cn3c(=O)cc(-c4ccccc4)c4c(C)nn(C)c43)c(C)o2)cc1`: -9.59%.
In the case of `O=C1CCC([N+](=O)[O-])C(c2ccccc2Br)N1` (centres undefined) it was -6.17%.
Turning to `COc1cc(-c2noc(-c3ccc(N4CCCC4)c([N+](=O)[O-])c3)n2)cc(OC)c1OC`, the activity change, negative = inhibition was -6.79%.
In the case of `COc1ccc(NC(=O)c2cc(=O)[nH]c3ccccc23)cc1S(=O)(=O)N1CCOCC1` it was 9.13%.
Next, `CCN(CC(=O)Nc1c(F)cccc1F)C(=O)c1cnc(C)cn1`: -12.6%; `CCOc1ccccc1Nc1nnc(SCc2ccc(C(=O)OC)o2)s1`: -61.9% (active); `O=C(NCCc1ccc(Cl)cc1)c1ccc2nc(CCc3ccccc3)oc2c1`: 44.3%.
In the case of `CC(=O)c1ccc(NC(=O)C2CCN(S(=O)(=O)c3c(C)noc3/C=C/c3ccc(C)cc3)CC2)cc1` it was 8.22%.
In the case of `O=C(O)c1ccc(Cn2cnc3c(=S)nc[nH]c32)cc1`, the activity change, negative = inhibition was 1.65%.
Next, `Cc1c(Cl)cccc1NC(=O)c1noc2c1CCCC2`: -4.84%; `CCc1ccccc1NC(=O)N1CCN(C(=O)c2nsc3ccccc23)CC1`: 0% (active); `Cc1cc(NC(=O)CS(=O)(=O)c2cn(C)c3ccccc23)no1`: -74.2% (active).
In the case of `COC(=O)c1c(NC(=O)c2cc(=O)c3c(C)cc(C)cc3o2)sc2c1CCCC2` it was 17.7%; in that of `CC1CCCN(Cc2nc3c(c(=O)n(C)c(=O)n3C)n2CC(=O)c2ccccc2)C1` (centres undefined), -14.9%; in that of `O=C(Cn1c(=O)n(Cc2cccs2)c(=O)c2cccnc21)Nc1ccc(F)cc1`, -5.11%.
`CCCNC(=O)c1ccc(N2CCC3(CC2)CC(c2ccc(Cl)cc2)=NO3)c([N+](=O)[O-])c1`: the activity change, negative = inhibition was -72.5% (active).
For the compound `COc1ccc(-n2nc3c(c2NC(=O)c2ccc(N4C(=O)CCC4=O)cc2)CSC3)cc1`, the activity change, negative = inhibition is 0%.
In the case of `CCOC(=O)CCC(=O)OCC(=O)NC(C)C1CC2CCC1C2` (centres undefined) it was -99.5% (active); in that of `CCN(CCCNC(=O)c1cc2cc3cc(OC)ccc3nc2s1)c1ccccc1`, 44.1%; in that of `Cc1ccc2cc(CCNC(=O)c3c(-c4ccccc4Cl)noc3C)c(=O)[nH]c2c1`, -94.6% (active).
`Cc1ccc(S(=O)(=O)N(CC(=O)NCc2ccco2)c2ccccc2C)cc1`: the activity change, negative = inhibition was -14.7%.
In the case of `O=[N+]([O-])c1ccc(NC(=S)N2CCN(c3ccccn3)CC2)cc1` it was -38.3%.
In the case of `CCc1ccc(NC(=O)CCS(=O)(=O)c2cc3c(cc2Cl)NC(=O)CO3)cc1` it was 4.24%; in that of `CCN(CC(=O)Nc1c(F)cccc1F)C(=O)CN1c2cccc3cccc(c23)S1(=O)=O`, -81.2% (active); in that of `c1cncc(CNCCc2c[nH]c3ccccc23)c1`, -8.49%.
Take `O=C1C(=O)N(CC2COc3ccccc3O2)c2ccccc21` (centres undefined): the activity change, negative = inhibition was -62.4% (active).
Regarding `O=C(c1cccnc1)N1CCN(S(=O)(=O)c2cccs2)CC1`, the activity change, negative = inhibition was 7.09%.
In the case of `O=C(NCCN1C(=O)S/C(=C\c2cccnc2)C1=O)c1ccc(S(=O)(=O)N2CCCC2)cc1` it was 3.64%.
On to `O=C(/C=C\c1ccc2c(c1)OCO2)NC1(C(=O)Nc2ccc3c(c2)OCCO3)CCCCC1`, for which the activity change, negative = inhibition is -87.5% (active).
Next, `CC1CC(C)CN(CC(=O)Nc2ccc(S(N)(=O)=O)cc2)C1` (centres undefined): -88.1% (active); `Cc1ccc(C(O)P(=O)(OC(C)C)c2ccc(N(C)C)cc2)cc1` (centres undefined): 15.1%; `CC(=O)Nc1ccc(S(=O)(=O)Nc2cc(C)cn(Cc3ccc(C)cc3)c2=O)cc1`: -7.02%.
Next, `CCCNC(=O)C1(C)CCN(Cc2ccc(Cl)c(Cl)c2)C1` (centres undefined): -29%.
Next, `N#Cc1ccc(C(=O)Nc2nc(-c3cccs3)c(C(=O)C(F)(F)F)s2)cc1`: -96.5% (active); `COc1ccc(-c2cnn(C(C)(C)C(=O)Nc3ccccn3)c2)cc1OC`: 25%; `COC(=O)c1cccc(C(=O)N2CCCC(Nc3ccc4c(c3)OCCO4)C2)c1` (centres undefined): -15.6%.
`Nc1nnn(CC(=O)N/N=C/c2ccccc2)n1`: the activity change, negative = inhibition is -9.02%.
For `CCN(CC(=O)NC(=O)NCc1ccccc1)Cc1nc2ccccc2c(=O)[nH]1`, the activity change, negative = inhibition was 5.98%.
Next, `Cc1ccc2[nH]c(=O)c(CC=C(Cl)Cl)c(C)c2c1`: -11.6%; `COc1cccc(C(=O)NC2=NC(c3ccc(N(C)C)cc3)CC(=O)N2)c1` (centres undefined): 1.4%; `CC(=O)OC1=C(C(C)=O)N(Cc2ccccc2)S(=O)(=O)c2ccccc21`: 3.57%.
In the case of `CC(Sc1nnc(C2CC2)n1C1CC1)C(=O)Nc1ccc(C(N)=O)cc1` (centres undefined) it was 36.3%.
Take `COc1ccc(Cl)cc1NC(=O)CN(C)C(=O)c1cc(-c2cccs2)nn1-c1ccccc1`: the activity change, negative = inhibition is -21.5%.
Next, `Cc1ccc2cccc(NC(=O)c3cccc4ccccc34)c2n1`: -10.4%; `CN(Cc1ccccc1)C(=O)c1cn(C)c2ccc(S(=O)(=O)N(C)C3CCCCC3)cc2c1=O`: 13.4%.
Next, `Nc1[nH]c(C(=O)c2ccccc2)c(-c2ccncc2)c1C(=O)NCc1cccc2ccccc12`: -19.1%; `CCOc1ccc(S(=O)(=O)Nc2ccc3oc4c(c3c2)CC(C)CC4)cc1` (centres undefined): 33.8%.
On to `CC(C)N1CCc2c(sc(NC(=O)Cc3ccccc3)c2C#N)C1`, for which the activity change, negative = inhibition was -9.26%.
With `COC(=O)[C@@]1(Cc2ccc(F)cc2)[C@H]2c3cc(C(=O)N(C)C)n(CCc4c[nH]c5ccc(OC)cc45)c3C[C@H]2CN1C(=O)c1ccccc1`, the activity change, negative = inhibition is -82.3% (active).
For the compound `O=C(/C=C/Sc1ncn[nH]1)c1ccc(Cl)cc1`, the activity change, negative = inhibition is -76.4% (active).
In the case of `CC(NC(=O)c1ccco1)c1ccc2c(c1)OCO2` (centres undefined) it was 11.5%; in that of `O=C(CSc1ccc(-c2ccc(F)cc2)nn1)Nc1ccc2c(c1)OCCO2`, 16.6%.
